Test results taken from the supplement of paper PMC10849652.
Of roughly 7,900 targets only a part is listed; those with a hit were picked by preference. About 0.6% of all pairs of compound and target were hits.

Experiments:
Experiment in all cases: log2 fold change, soluble protein after heating vs DMSO (PISA); higher = thermal stabilisation; K562 cells, 10 uM, 30 min; active = over 0.2 and 3.5 SD of the protein, either way, in both replicates (recomputed)
ZW10 = ZW10 (UniProt O43264)
Method in brief: (§1)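 Quantification of soluble protein used TMTpro 16plex LC-MS/MS, with channel sums equalised. Samples were the supernatant after 21,000xg for 90 min of pooled aliquots from K562 cells (2×10^6 cells/mL) treated with 10 μM compound for 30 min, heated for 3 min over 48°C-58°C, and extracted in PBS with 0.5% NP-40 at 4°C. Values, from duplicates, describe thermal stability against control samples on a log2 fold-change scale.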

ZWILCH = ZWILCH (UniProt Q9H900)
Method in brief: as §1

ZYG11B = ZYG11B (UniProt Q9C0D3)
Method in brief: as §1

Measured: log2 fold change

Chain of ZYG11B (Q9C0D3 whole entry, looked up): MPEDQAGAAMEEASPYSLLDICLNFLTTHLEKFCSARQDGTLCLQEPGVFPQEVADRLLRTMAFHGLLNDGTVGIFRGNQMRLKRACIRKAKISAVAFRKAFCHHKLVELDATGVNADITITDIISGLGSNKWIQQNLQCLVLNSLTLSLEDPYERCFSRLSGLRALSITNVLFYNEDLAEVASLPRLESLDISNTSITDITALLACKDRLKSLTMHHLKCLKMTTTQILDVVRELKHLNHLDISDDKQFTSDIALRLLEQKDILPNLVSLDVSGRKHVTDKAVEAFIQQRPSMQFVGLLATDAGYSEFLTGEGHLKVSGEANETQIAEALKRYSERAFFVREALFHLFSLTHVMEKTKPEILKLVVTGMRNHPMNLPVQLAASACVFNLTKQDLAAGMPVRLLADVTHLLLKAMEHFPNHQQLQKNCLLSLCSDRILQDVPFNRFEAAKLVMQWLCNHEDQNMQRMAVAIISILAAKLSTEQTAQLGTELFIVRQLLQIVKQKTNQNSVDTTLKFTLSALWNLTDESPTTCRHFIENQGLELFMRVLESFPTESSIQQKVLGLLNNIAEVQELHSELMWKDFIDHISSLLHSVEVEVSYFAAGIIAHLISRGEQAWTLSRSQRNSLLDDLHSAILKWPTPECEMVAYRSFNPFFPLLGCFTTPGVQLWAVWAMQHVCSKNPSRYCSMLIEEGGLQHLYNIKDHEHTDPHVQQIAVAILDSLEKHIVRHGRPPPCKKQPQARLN
Chain of ZWILCH (Q9H900 whole entry, looked up): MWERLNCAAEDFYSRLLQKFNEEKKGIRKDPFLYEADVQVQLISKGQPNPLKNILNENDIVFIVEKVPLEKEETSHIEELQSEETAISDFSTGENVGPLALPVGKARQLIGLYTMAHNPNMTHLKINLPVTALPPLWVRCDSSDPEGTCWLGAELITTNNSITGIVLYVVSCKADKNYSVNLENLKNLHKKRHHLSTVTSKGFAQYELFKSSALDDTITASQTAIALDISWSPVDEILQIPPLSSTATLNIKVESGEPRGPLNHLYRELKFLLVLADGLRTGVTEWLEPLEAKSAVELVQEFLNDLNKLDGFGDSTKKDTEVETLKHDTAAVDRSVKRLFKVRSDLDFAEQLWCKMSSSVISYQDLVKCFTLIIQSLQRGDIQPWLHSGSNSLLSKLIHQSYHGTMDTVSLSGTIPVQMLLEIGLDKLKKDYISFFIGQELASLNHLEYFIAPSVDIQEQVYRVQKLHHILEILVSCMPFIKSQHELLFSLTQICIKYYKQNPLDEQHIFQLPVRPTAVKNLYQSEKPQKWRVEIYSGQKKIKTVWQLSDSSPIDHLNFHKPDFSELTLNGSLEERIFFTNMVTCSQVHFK
Chain of ZW10 (O43264 whole entry, looked up): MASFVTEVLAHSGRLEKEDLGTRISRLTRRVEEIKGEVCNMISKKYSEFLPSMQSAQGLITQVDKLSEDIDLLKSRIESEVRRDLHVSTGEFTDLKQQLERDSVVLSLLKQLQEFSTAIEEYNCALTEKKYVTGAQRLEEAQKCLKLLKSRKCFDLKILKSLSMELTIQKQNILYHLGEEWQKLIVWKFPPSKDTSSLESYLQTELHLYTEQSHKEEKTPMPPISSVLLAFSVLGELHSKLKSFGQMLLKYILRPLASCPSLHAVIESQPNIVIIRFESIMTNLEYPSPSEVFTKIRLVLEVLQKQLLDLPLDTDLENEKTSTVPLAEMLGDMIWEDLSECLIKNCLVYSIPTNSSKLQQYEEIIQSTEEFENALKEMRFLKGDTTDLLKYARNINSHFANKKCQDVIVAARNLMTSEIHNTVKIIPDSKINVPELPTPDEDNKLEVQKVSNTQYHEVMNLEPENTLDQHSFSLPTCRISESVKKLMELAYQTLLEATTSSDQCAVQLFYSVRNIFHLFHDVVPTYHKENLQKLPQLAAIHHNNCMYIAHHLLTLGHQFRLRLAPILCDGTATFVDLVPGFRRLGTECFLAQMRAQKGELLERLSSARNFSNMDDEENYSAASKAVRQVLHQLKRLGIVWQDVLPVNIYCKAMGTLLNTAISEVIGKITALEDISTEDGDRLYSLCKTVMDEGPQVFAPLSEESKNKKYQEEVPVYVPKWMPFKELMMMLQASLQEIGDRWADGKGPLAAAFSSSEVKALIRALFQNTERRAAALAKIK

COc1cccc2cc(-c3nc([C@H]4CC[C@H](C(=O)O)CC4)n4ncnc(N)c34)[nH]c12
inactive: ZW10 -0.051 | ZWILCH -0.041 | ZYG11B 0.02

CC(=O)c1cnc2ccc(-c3cc(Cl)c(O)c(Cl)c3)nc2c1N[C@H]1CC[C@H](CN(C)C)CC1
inactive: ZW10 0.011 | ZWILCH 0.004 | ZYG11B 0.004

Cc1ccc(Sc2cncc3sc(C(N)=O)cc23)cc1
inactive: ZW10 0.018 | ZWILCH -0.068 | ZYG11B -0.028

CN1CCN(c2nc(C3=C(c4c[nH]c5ccccc45)C(=O)NC3=O)c3ccccc3n2)CC1 [sotrastaurin]
inactive: ZW10 -0.089 | ZWILCH -0.059 | ZYG11B 0.026

C[C@@H](N)c1ccc(C(=O)Nc2ccnc3[nH]ccc23)cc1
inactive: ZW10 0.129 | ZWILCH 0.014 | ZYG11B -0.035

O=C(Nc1nc2ccccc2n1CCN1CCOCC1)c1cccc([N+](=O)[O-])c1 [IRAK-1-4 Inhibitor I]
inactive: ZW10 -0.076 | ZWILCH -0.042 | ZYG11B 0.044

Cc1ccc(C(=O)N(CCCN)[C@@H](c2nc3cc(Cl)ccc3c(=O)n2Cc2ccccc2)C(C)C)cc1 [ispinesib]
inactive: ZW10 -0.179 | ZWILCH -0.045 | ZYG11B 0.041

NC1(c2ccc(-c3nc4ccn5c(=O)[nH]nc5c4cc3-c3ccccc3)cc2)CCC1
inactive: ZW10 -0.141 | ZWILCH -0.097 | ZYG11B -0.087
